Measured values as given in PubChem BioAssay AID1159580 (chemical genetic matrix, 2015).
Out of some 5,500 compounds screened, about 2,000 (36%) were called active. Roughly 18% stayed inconclusive and do not appear here. Rule as the data show it: active = normalized growth mostly below about 0.91 (no sharp cut-off); inconclusive = no clear call, values can overlap the other calls; inactive = mostly above about 0.92. Some of the results follow.

Test: chemical genetic growth profiling, strain panel (AID 1159580);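 also: tested at 20 µM; growth read once vehicle control cultures reached saturation at 30 °C; 1 = growth at the plate median or of vehicle wells; lower values mean less growth of the strain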
Conditions: growth OD
[1] = S. cerevisiae deletion strains, locus YBR021W, strain FUR4, hits give low values
[2] = S. cerevisiae deletion strains, locus YBR229C, strain ROT2, hits give low values
[3] = S. cerevisiae deletion strains, locus YCL029C, strain bik1, hits give low values
[4] = S. cerevisiae deletion strains, locus YDL035C, strain GPR1, hits give low values
[5] = S. cerevisiae deletion strains, locus YDL074C, strain BRE1, hits give low values
[6] = S. cerevisiae deletion strains, locus YDL101C, strain DUN1, hits give low values
[7] = S. cerevisiae deletion strains, locus YDL185W, strain tfp1, hits give low values
[8] = S. cerevisiae deletion strains, locus YDL192W, strain arf1, hits give low values
[9] = S. cerevisiae deletion strains, locus YDR101C, strain arx1, hits give low values
[10] = S. cerevisiae deletion strains, locus YDR162C, strain NBP2, hits give low values
[11] = S. cerevisiae deletion strains, locus YDR318W, strain mcm21, hits give low values
[12] = S. cerevisiae deletion strains, locus YDR388W, hits give low values
[13] = S. cerevisiae deletion strains, locus YDR502C, strain sam2, hits give low values
[14] = S. cerevisiae deletion strains, locus YER110C, hits give low values
[15] = S. cerevisiae deletion strains, locus YER155C, strain BEM2, hits give low values
[16] = S. cerevisiae deletion strains, locus YER167W, strain BCK2, hits give low values
[17] = S. cerevisiae deletion strains, locus YGL078C, strain dbp3, hits give low values
[18] = S. cerevisiae deletion strains, locus YGL086W, strain mad1, hits give low values
[19] = S. cerevisiae deletion strains, locus YGL248W, strain PDE1, hits give low values
[20] = S. cerevisiae deletion strains, locus YGR135W, strain pre9, hits give low values
[21] = S. cerevisiae deletion strains, locus YGR252W, strain gcn5, hits give low values
[22] = S. cerevisiae deletion strains, locus YHR030C, strain SLT2, hits give low values
[23] = S. cerevisiae deletion strains, locus YHR079C, strain IRE1 (second series), hits give low values
[24] = S. cerevisiae deletion strains, locus YHR094C, strain hxt1, hits give low values
[25] = S. cerevisiae deletion strains, locus YHR129C, strain ARP1, hits give low values
[26] = S. cerevisiae deletion strains, locus YHR200W, strain rpn10, hits give low values
[27] = S. cerevisiae deletion strains, locus YIL066C, strain RNR3, hits give low values
[28] = S. cerevisiae deletion strains, locus YIL073C, strain SPO22, hits give low values
[29] = S. cerevisiae deletion strains, locus YIL125W, strain kgd1, hits give low values
[30] = S. cerevisiae deletion strains, locus YIR030C, strain dcg1, hits give low values
[31] = S. cerevisiae deletion strains, locus YJL095W, strain BCK1, hits give low values
[32] = S. cerevisiae deletion strains, locus YJL134W, strain LCB3, hits give low values
[33] = S. cerevisiae deletion strains, locus YJL168C, strain set2, hits give low values
[34] = S. cerevisiae deletion strains, locus YJL187C, strain SWE1 (second series), hits give low values
[35] = S. cerevisiae deletion strains, locus YKL009W, strain mrt4, hits give low values
[36] = S. cerevisiae deletion strains, locus YKL068W, hits give low values
[37] = S. cerevisiae deletion strains, locus YKL085W, strain MDH1 (second series), hits give low values
[38] = S. cerevisiae deletion strains, locus YKL085W, strain MDH1, hits give low values
[39] = S. cerevisiae deletion strains, locus YKR001C, strain vps1, hits give low values
[40] = S. cerevisiae deletion strains, locus YLR039C, strain RIC1, hits give low values
[41] = S. cerevisiae deletion strains, locus YLR058C, strain SHM2, hits give low values
[42] = S. cerevisiae deletion strains, locus YLR102C, strain apc9, hits give low values
[43] = S. cerevisiae deletion strains, locus YLR268W, strain sec22, hits give low values
[44] = S. cerevisiae deletion strains, locus YLR330W, strain CHS5, hits give low values
[45] = S. cerevisiae deletion strains, locus YLR371W, strain rom2, hits give low values
[46] = S. cerevisiae deletion strains, locus YLR418C, strain cdc73, hits give low values
[47] = S. cerevisiae deletion strains, locus YML016C, strain PPZ1, hits give low values
[48] = S. cerevisiae deletion strains, locus YML032C, strain rad52, hits give low values
[49] = S. cerevisiae deletion strains, locus YML124C, strain tub3, hits give low values
[50] = S. cerevisiae deletion strains, locus YMR078C, strain ctf18, hits give low values
[51] = S. cerevisiae deletion strains, locus YMR223W, strain ubp8, hits give low values
[52] = S. cerevisiae deletion strains, locus YMR307W, strain GAS1, hits give low values
[53] = S. cerevisiae deletion strains, locus YNL067W, strain RPL9B, hits give low values
[54] = S. cerevisiae deletion strains, locus YNL153C, strain GIM3, hits give low values
[55] = S. cerevisiae deletion strains, locus YNL233W, strain BNI4, hits give low values
[56] = S. cerevisiae deletion strains, locus YNL250W, strain rad50, hits give low values
[57] = S. cerevisiae deletion strains, locus YNL271C, strain bni1, hits give low values
[58] = S. cerevisiae deletion strains, locus YNL298W, strain CLA4, hits give low values
[59] = S. cerevisiae deletion strains, locus YNL307C, strain MCK1, hits give low values
[60] = S. cerevisiae deletion strains, locus YNR052C, strain pop2, hits give low values
[61] = S. cerevisiae deletion strains, locus YOL012C, strain htz1
[62] = S. cerevisiae deletion strains, locus YOL147C, strain pex11, hits give low values
[63] = S. cerevisiae deletion strains, locus YOR061W, strain CKA2, hits give low values
[64] = S. cerevisiae deletion strains, locus YOR069W, strain VPS5, hits give low values
[65] = S. cerevisiae deletion strains, locus YOR136W, strain idh2, hits give low values
[66] = S. cerevisiae deletion strains, locus YOR144C, strain elg1, hits give low values
[67] = S. cerevisiae deletion strains, locus YOR184W, strain ser1, hits give low values
[68] = S. cerevisiae deletion strains, locus YOR316C, strain cot1, hits give low values
[69] = S. cerevisiae deletion strains, locus YPL241C, strain CIN2, hits give low values
[70] = S. cerevisiae deletion strains, locus YPR119W, strain clb2, hits give low values
[71] = S. cerevisiae deletion strains, locus YPR141C, strain kar3, hits give low values
[72] = S. cerevisiae deletion strains, locus YPR163C, strain tif3, hits give low values
[73] = S. cerevisiae deletion strains, locus YPR167C, strain met16, hits give low values
[74] = S. cerevisiae deletion strains, strain wtn01, hits give low values

Measured: normalized growth

CC(=O)O[C@H]1CC[C@]2(C)C3=CC(=O)[C@@]4(C)C(C[C@@H]5OC6(OCC(C)CC6Br)[C@@H](C)[C@@H]54)C3CC[C@H]2C1 (some centres undefined)
inactive: S. cerevisiae deletion strains, locus YAL013W, strain DEP1, hits give low values 1.01 | [1] 0.964 | [2] 0.99 | [3] 0.994 | [4] 1.01 | [5] 1.01 | [6] 0.989 | [7] 0.988 | [8] 0.995 | [9] 1.02 | [10] 1.01 | [11] 0.997 | [12] 0.994 | [13] 0.995 | [14] 0.986 | [15] 0.987 | [16] 0.996 | [17] 0.982 | [18] 1.01 | [19] 0.995 | [20] 0.973 | S. cerevisiae deletion strains, locus YGR229C, strain SMI1, hits give low values 1.03 | [21] 0.986 | [22] 0.992 | [23] 0.984 | [24] 0.973 | [25] 0.995 | [26] 0.984 | [27] 1 | [28] 1.01 | [29] 0.994 | [30] 0.996 | [31] 0.994 | [32] 0.993 | [33] 0.994 | [34] 0.981 | S. cerevisiae deletion strains, locus YJR043C, strain POL32, hits give low values 1.02 | S. cerevisiae deletion strains, locus YJR075W, strain HOC1, hits give low values 0.995 | [35] 1.01 | [36] 0.996 | [39] 0.989 | [40] 0.987 | [41] 0.995 | [42] 0.993 | S. cerevisiae deletion strains, locus YLR262C, strain YPT6, hits give low values 1.04 | [43] 0.995 | [44] 0.997 | [45] 0.99 | [46] 0.991 | [47] 0.982 | [48] 0.995 | [49] 0.988 | [50] 0.993 | [51] 0.993 | [52] 0.981 | [53] 0.98 | [54] 0.993 | [55] 1.01 | [56] 0.989 | [57] 0.993 | [58] 0.99 | [59] 0.993 | [60] 0.983 | [61] 0.79 | [62] 0.997 | [63] 0.992 | [64] 0.992 | [65] 0.991 | [66] 0.989 | [67] 1.01 | [68] 0.99 | [69] 0.999 | [70] 0.991 | [71] 0.99 | [72] 0.992 | [73] 0.992 | [74] 1.01
active: [37] 1.13 [resistant] | [38] 1.13 [resistant]

CC(=O)O[C@H]1CC[C@]2(C)C3C(=O)[C@@H](OC(C)=O)[C@@]4(C)C(C[C@@H]5O[C@]6(CCC(C)CO6)[C@@H](C)[C@@H]54)C3CC[C@H]2C1 (some centres undefined)
inactive: [1] 1.01 | [2] 0.997 | [3] 0.996 | [4] 1.03 | [5] 1.06 | [6] 0.986 | S. cerevisiae deletion strains, locus YDL134C, strain PPH21, hits give low values 0.998 | [7] 0.986 | [8] 1 | [9] 1.01 | [10] 1.02 | [11] 0.991 | [12] 0.99 | [13] 0.984 | S. cerevisiae deletion strains, locus YEL061C, strain CIN8, hits give low values 0.999 | [14] 0.983 | [15] 0.984 | [16] 0.993 | [17] 0.963 | [18] 0.986 | [19] 0.985 | [20] 0.978 | [21] 1.04 | [22] 0.992 | [23] 0.99 | [24] 0.987 | [25] 0.991 | [26] 0.982 | [27] 1.01 | [28] 1.01 | [29] 0.987 | [30] 0.988 | [31] 0.996 | [32] 0.993 | [33] 0.994 | [34] 0.988 | [35] 0.994 | [36] 0.997 | [37] 0.987 | [38] 0.987 | S. cerevisiae deletion strains, locus YKL190W, strain CNB1, hits give low values 0.998 | [39] 0.982 | [40] 1.05 | [41] 1 | [42] 0.985 | [43] 1.01 | [44] 0.996 | [45] 0.99 | [46] 0.977 | [47] 0.981 | [48] 1.01 | [49] 0.991 | [50] 0.992 | [51] 0.994 | [52] 1 | [53] 0.981 | [54] 0.988 | [55] 0.988 | [56] 0.968 | [57] 0.976 | [58] 0.991 | [59] 0.986 | S. cerevisiae deletion strains, locus YNL322C, strain KRE1, hits give low values 0.997 | [60] 0.974 | [61] 0.895 | [62] 0.986 | [63] 1 | [64] 0.996 | [65] 0.988 | [66] 0.992 | [67] 1.01 | [68] 0.987 | S. cerevisiae deletion strains, locus YPL055C, strain LGE1, hits give low values 1.02 | [69] 0.996 | [70] 0.98 | [71] 0.983 | [72] 0.991 | [73] 0.976 | [74] 1.01 | S. cerevisiae strains, strain wild type, hits give low values 1.01
